Reference: the supplement of paper PMC10338343
± gives the standard deviation.

How the values were obtained:
[1] = test system: MILI (PIWIL2) piRISC loaded with L1MC piRNA (26 nt); assay: pre-steady-state target cleavage rate (min^-1); guide: L1MC piRNA 5'p-UAACUAAAUACUAUGCAAGCUGUAGG; higher = faster piRNA-guided slicing of the target; settings: auxiliary factor: 500 nM mouse GTSF1
Summary of the method: (§1)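 Active affinity-purified piRISC (1 nM) loaded with one synthetic guide was mixed with a transcribed, DNA-blocked target RNA library (0.1 nM), with or without 500 nM GTSF1 partner protein, in HEPES–potassium acetate buffer at 33 °C for 0–8 or 0–960 min. Uncleaved targets were sequenced, normalised to depth and to weakly complementary targets, and pooled across three trials, with k3 capped at 0.0001 min^-1. The pre-steady-state cleavage rate was determined with a burst-and-steady-state fit.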

[2] = test system: EfPiwi piRISC loaded with L1MC piRNA (26 nt); assay: pre-steady-state target cleavage rate (min^-1); auxiliary factor: 500 nM Ephydatia muelleri Gtsf1; guide: L1MC piRNA 5'p-UAACUAAAUACUAUGCAAGCUGUAGG; MIWI and MILI are mouse PIWI proteins and EfPiwi is from a freshwater sponge; tags in brackets are library labels; higher = faster piRNA-guided slicing of the target
Summary of the method: as §1

| Sequence | pre-steady-state target cleavage rate [1] | pre-steady-state target cleavage rate [2] |
| --- | --- | --- |
| UCCUGGAUGAGCUAGCAUAGAAUUUAGUUA | 0.0337 ± 0.011 | 0.00286 ± 0.0026 |
| UCCUGCUAGAGCUUCCAUAGUAUUUAGUUA | 0.246 ± 0.047 | 0.00239 ± 0.0017 |
| UCCUGGAUGAGCUUGCAUAGUAUUAAGAUA | 0.00532 ± 0.0045 | 0.00505 ± 0.003 |
| UCCUGGAUGUCCUUGCAUAGUAUUUAGGUA | 0.0702 ± 0.017 | 0.00431 ± 0.0026 |
| UCCUCCUACAGCUUGCAUAGUAUAUAGAAA | 0.105 ± 0.028 | 0.00329 ± 0.0015 |
| UCCUGCUACAGCUUGCAUUAGUAUUUAGUUA | 0.017 ± 0.007 | 0.00378 ± 0.003 |
| UCCUGCUACAGCUUGCAUAGUAAAAAGUAA | 0.0283 ± 0.0099 | 0.00322 ± 0.0027 |
| UCCUGGAUGAGCUUGCAUACUAUUUAGUAA | 0.00877 ± 0.0036 | 0.00227 ± 0.0018 |
| UCCUGCUAGAGCUUGCAUAGUAUUUAGAAA | 0.205 ± 0.042 | 0.00419 ± 0.0022 |
| UCCUCCUACAGCUACGAUAGUAUUUAGUUA | 0.232 ± 0.015 | 0.00503 ± 0.0031 |
| UCCUGGAUGAGCUUGCAUAGUAUUUAUUA | 0.0142 ± 0.0067 | 0.00268 ± 0.0022 |
| UCCUCCUACAGCUUGCAUACUAUUUAGAAA | 0.136 ± 0.043 | 0.00366 ± 0.0019 |
| UCCUGGAUGAGCUUGGCAUAGUAUUUAGUUA | 0.224 ± 0.054 | 0.0123 ± 0.0039 |
| UCCUGCAACAGCUUGCAUAGUAUUUUGUUA | 0.179 ± 0.023 | 0.00469 ± 0.0013 |
| UCCUCCAUGAGCUUGCAUAGUAUUUAGAAA | 0.0637 ± 0.016 | 0.00475 ± 0.0019 |
| UCCUGGAACAGCUUGCAUAGUAAUUAGUAA | 0.108 ± 0.015 | 0.00418 ± 0.0019 |
| UCCUGGUACAGCUUGCAUAGUAUUUAGCUUA | 0.204 ± 0.041 | 0.00493 ± 0.0023 |
| UCCUCCUACAGCUUGCAUUAGUAUUUAGUUA | 0.0229 ± 0.0088 | 0.00479 ± 0.0038 |
| UCCUGGAACACCAUGCAUAGUAUUUAGUUA | 0.163 ± 0.018 | 0.00616 ± 0.0041 |
| UCCUCCUACAGCUUGCAUAGUAUUAUGAAA | 0.115 ± 0.029 | 0.00358 ± 0.0025 |

| Sequence | pre-steady-state target cleavage rate [1] | pre-steady-state target cleavage rate [2] |
| --- | --- | --- |
| UCCUGGAACUGCUUGCAUACUAUUUAGUUA | 0.076 ± 0.01 | 0.0046 ± 0.0019 |
| UCCUGGUACAGCUUGCAUAGUAUUGAGUUA | 0.155 ± 0.032 | 0.00418 ± 0.0024 |
| UCCUGGAUGAGCAUGCAUAGUAUUUAGAAA | 0.121 ± 0.025 | 0.00289 ± 0.0024 |
| UCCUCCUAGAGCUUGCAUAGAAUUUAGUUA | 0.0513 ± 0.0099 | 0.00468 ± 0.0013 |
| UCCUGGAUCAGCUUGCAUUGUAUUUAGAAA | 0.0362 ± 0.013 | 0.00264 ± 0.0021 |
| UCCUGCUACAGCUUGCAUAGUAUUUAGAUUA | 0.135 ± 0.023 | 0.00658 ± 0.0023 |
| UCCUGGAUCACCUUGCAUAGUAUUUAGUAA | 0.247 ± 0.038 | 0.00344 ± 0.0031 |
| UCCUCCUAGAGCUUGCAUAGUAUUUUGUUA | 0.251 ± 0.029 | 0.006 ± 0.0024 |
| UCCUGGAUCAGCUUGCAUUGUAUUUAGUAA | 0.144 ± 0.014 | 0.00441 ± 0.0018 |
| UCCUCCUACAGCUUGCAUAGAAUUUUGUUA | 0.0525 ± 0.013 | 0.00325 ± 0.0016 |
| UCCUGGAAGAGCUUGCAUAGUAUUUAGAAA | 0.109 ± 0.025 | 0.00533 ± 0.002 |
| UCCUGCUACACCUUGCAUACUAUUUAGUUA | 0.0767 ± 0.022 | 0.00403 ± 0.0024 |
| UCCUCCUACAGCUUCCAUAGUAUUUAGUAA | 0.0254 ± 0.011 | 0.0037 ± 0.0018 |
| UCCUCCUACACCUUGCAUAGUAUUUACAAA | 0.127 ± 0.032 | 0.00304 ± 0.0025 |
| UCCUGCUACAGCUUGCAAAGUAUUUAGAAA | 0.159 ± 0.033 | 0.00352 ± 0.002 |
| UCCUCCUACAGCUUGCAUAGUAUUGAGUUA | 0.133 ± 0.026 | 0.00534 ± 0.002 |
| UCCUGGUACAGCUUGCAUACUAUUAAGUUA | 0.0468 ± 0.016 | 0.00282 ± 0.0022 |
| UCCUCCUACAGCUUGCAUAGAUUUUAGAAA | 0.0147 ± 0.0053 | 0.00312 ± 0.0024 |
| UCCUGCUACAGCUUGCAUACGUAUUUAGUUA | 0.00697 ± 0.0042 | 0.00225 ± 0.0022 |
| UCCUCCUACACCUUGCAUAGUUUUUAGUUA | 0.0414 ± 0.012 | 0.00443 ± 0.002 |

| Sequence | pre-steady-state target cleavage rate [1] | pre-steady-state target cleavage rate [2] |
| --- | --- | --- |
| UCCUCCUACAGCUUGCAAAGUAUUUUCAAA | 0.0849 ± 0.023 | 0.00286 ± 0.0028 |
| UCCUGGAACAGCUUGGAUAGUAUUUAGAAA | 0.0385 ± 0.012 | 0.00373 ± 0.0019 |
| UCCUGGAUGAGCUUGCAAAGUAAUUAGUUA | 0.0348 ± 0.0091 | 0.00431 ± 0.0022 |
| UCCUGGAACUGCUUCCAUAGUAUUUAGUUA | 0.074 ± 0.022 | 0.00266 ± 0.0013 |
| UCCUGCUACAGCUUGCAUAGUAUUGAGUUA | 0.114 ± 0.027 | 0.00424 ± 0.0019 |
| UCCUGGAACAGCUUGCAUAGUAUUUUCAAA | 0.0774 ± 0.018 | 0.00233 ± 0.0023 |
| UCCUCCUACAGCUUGCAUAGUAUAAUGUAA | 0.046 ± 0.014 | 0.00413 ± 0.0027 |
| UCCUGGAAGAGCUUGCAUAGAAUUUAGUUA | 0.0498 ± 0.011 | 0.00403 ± 0.0018 |
| UCCUGGAUGUGCUUGCAUAAUAUUUAGUUA | 0.158 ± 0.018 | 0.00327 ± 0.0027 |
| UCCUGCUACAGCAUGCAUAGUAUUUAGAAA | 0.188 ± 0.041 | 0.00416 ± 0.0014 |
| UCCUCCUACUGCUUGCAUAGUAUUUUCAAA | 0.0284 ± 0.0085 | 0.00274 ± 0.0026 |
| UCCUGGAACAGCUUGCAUACUAUUUAGAUA | 0.013 ± 0.0053 | 0.00312 ± 0.0022 |
| UCCUGGAACAGCUUGCAUAGUAUUCUAGUUA | 0.145 ± 0.032 | 0.00277 ± 0.0018 |
| UCCUCCUACAGCUUGCAUAGUAAAAAGUAA | 0.0657 ± 0.019 | 0.00344 ± 0.0029 |
| UCCUCCUACAGCUUGCAUACUAUUUUGUUA | 0.0272 ± 0.0077 | 0.00468 ± 0.0034 |
| UCCUCCUACAGCUUGCAUAGUAAUUUCAAA | 0.182 ± 0.038 | 0.00321 ± 0.0026 |
| UCCUGGAUGAGCUUGCAUAGUAUUAAGAAA | 0.0183 ± 0.0092 | 0.004 ± 0.0026 |
| UCCUGGAACAGCUUGCUAUAGUAUUUAGUUA | 0.028 ± 0.0077 | 0.00682 ± 0.0023 |
| UCCUCCUAGAGCUUGCAUAGUAUUUUCAAA | 0.0731 ± 0.019 | 0.00252 ± 0.0022 |
| UCCUGCUACAGCUUGCAUAGUCUUUAGUUA | 0.122 ± 0.019 | 0.00416 ± 0.001 |
